Experimental findings from ChEMBL document CHEMBL1961873, “Compounds: GSK PKIS; Assays: Nanosyn kinase panel” (2012) are described below.

For experiment [1], the target named is RAF proto-oncogene serine/threonine-protein kinase (Homo sapiens) (UniProt P04049). As to conditions: at 1 µM.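 Further: values are the mean percent inhibition of CRAF.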
Experiment [2] has as its target T1, Interleukin-1 receptor-associated kinase 4 (Homo sapiens) (UniProt Q9NWZ3).
T1 sequence (whole entry): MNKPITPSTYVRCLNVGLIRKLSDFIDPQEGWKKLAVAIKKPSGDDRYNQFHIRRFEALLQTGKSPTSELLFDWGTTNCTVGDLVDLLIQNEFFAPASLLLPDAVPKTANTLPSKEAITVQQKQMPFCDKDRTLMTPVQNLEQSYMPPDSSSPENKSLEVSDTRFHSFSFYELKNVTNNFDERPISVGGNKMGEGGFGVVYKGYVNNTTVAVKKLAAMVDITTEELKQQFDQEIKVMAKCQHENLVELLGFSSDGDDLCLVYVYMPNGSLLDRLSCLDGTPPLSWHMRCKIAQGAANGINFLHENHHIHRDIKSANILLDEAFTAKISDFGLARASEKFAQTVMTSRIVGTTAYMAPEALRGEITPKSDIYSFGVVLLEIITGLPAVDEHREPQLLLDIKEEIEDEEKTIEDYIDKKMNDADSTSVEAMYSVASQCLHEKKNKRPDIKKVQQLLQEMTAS
As to conditions: at 0.1 µM.

The target in experiment [3] is T1, Interleukin-1 receptor-associated kinase 4 (Homo sapiens). Conditions: at 1 µM.
The target in experiment [4] is Leucine-rich repeat serine/threonine-protein kinase 2 (Homo sapiens) (UniProt Q5S007). Conditions: at 0.1 µM.
Leucine-rich repeat serine/threonine-protein kinase 2 (Homo sapiens), sequence (Q5S007 whole entry): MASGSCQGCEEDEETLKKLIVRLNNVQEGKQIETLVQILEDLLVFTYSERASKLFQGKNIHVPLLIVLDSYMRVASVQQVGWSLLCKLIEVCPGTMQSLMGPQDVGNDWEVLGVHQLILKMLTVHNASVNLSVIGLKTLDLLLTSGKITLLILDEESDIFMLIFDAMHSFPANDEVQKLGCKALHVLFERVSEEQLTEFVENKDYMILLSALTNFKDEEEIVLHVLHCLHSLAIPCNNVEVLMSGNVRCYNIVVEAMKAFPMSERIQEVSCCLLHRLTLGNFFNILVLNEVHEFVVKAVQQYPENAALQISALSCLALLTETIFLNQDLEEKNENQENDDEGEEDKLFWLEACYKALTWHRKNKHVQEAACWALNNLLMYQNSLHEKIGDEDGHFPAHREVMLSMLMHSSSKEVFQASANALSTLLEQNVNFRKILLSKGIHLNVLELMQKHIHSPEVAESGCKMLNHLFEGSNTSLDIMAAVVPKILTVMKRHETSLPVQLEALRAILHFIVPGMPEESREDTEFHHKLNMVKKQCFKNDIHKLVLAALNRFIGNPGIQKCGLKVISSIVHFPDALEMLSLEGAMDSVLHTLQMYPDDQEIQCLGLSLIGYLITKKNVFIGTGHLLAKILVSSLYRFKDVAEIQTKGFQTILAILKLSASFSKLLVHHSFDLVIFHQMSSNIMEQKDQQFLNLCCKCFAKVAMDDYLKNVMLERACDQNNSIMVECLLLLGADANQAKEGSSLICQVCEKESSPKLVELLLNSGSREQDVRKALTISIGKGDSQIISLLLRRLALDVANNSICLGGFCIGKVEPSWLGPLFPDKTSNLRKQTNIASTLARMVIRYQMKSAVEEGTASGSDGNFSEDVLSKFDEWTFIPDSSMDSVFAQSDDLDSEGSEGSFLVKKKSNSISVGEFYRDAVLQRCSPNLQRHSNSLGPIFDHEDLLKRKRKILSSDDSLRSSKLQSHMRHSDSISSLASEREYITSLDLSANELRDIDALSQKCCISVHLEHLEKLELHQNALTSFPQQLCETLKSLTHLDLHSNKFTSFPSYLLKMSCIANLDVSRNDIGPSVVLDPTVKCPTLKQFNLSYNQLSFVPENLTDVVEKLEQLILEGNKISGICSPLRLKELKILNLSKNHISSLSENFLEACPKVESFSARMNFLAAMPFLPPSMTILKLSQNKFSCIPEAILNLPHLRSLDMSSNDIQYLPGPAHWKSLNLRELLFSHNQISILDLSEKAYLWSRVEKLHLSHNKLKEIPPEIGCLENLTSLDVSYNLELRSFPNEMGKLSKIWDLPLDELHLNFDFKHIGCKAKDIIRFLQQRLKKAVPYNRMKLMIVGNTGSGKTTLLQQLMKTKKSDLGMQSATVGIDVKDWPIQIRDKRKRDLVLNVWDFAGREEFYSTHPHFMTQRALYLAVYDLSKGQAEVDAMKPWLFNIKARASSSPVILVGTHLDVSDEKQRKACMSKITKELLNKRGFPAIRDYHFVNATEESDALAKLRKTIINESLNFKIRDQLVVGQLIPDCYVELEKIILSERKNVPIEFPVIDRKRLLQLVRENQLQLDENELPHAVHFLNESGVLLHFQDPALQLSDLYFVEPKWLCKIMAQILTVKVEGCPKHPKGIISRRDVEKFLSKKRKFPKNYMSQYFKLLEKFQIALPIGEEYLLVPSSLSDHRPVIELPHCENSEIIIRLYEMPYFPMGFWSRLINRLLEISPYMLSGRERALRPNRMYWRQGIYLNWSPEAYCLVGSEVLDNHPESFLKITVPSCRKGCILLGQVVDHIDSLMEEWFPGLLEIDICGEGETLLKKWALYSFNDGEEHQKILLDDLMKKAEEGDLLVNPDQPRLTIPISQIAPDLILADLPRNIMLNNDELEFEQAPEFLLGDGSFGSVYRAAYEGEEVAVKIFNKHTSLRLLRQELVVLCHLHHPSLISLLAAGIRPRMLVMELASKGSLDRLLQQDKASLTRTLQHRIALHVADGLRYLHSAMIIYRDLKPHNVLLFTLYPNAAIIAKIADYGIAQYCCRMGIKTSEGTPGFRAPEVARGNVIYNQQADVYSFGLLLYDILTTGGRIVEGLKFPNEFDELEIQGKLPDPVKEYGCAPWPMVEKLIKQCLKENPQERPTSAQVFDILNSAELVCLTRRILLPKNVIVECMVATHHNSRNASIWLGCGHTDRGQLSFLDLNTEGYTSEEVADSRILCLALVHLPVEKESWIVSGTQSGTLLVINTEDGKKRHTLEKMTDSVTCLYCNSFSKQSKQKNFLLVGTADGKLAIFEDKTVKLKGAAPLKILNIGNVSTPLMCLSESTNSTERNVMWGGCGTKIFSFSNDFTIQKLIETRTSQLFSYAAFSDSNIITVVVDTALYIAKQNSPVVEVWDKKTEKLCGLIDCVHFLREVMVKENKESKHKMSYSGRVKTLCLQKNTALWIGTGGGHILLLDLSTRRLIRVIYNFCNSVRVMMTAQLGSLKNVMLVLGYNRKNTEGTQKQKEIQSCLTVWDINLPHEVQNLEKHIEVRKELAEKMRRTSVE
Experiment [5] has the same target. Conditions: at 1 µM.
The test system of experiment [6] is Leucine-rich repeat serine/threonine-protein kinase 2 (Homo sapiens), Q5S007 [G2019S]. As to conditions: at 0.1 µM.
Leucine-rich repeat serine/threonine-protein kinase 2 (Homo sapiens), Q5S007 [G2019S], sequence (Q5S007 whole entry G2019S): as the sequence (Q5S007 whole entry) above, with G2019S counted along it
The test system is the same in experiment [7]. As to conditions: at 1 µM.

RAF proto-oncogene serine/threonine-protein kinase (Homo sapiens), sequence (P04049 whole entry): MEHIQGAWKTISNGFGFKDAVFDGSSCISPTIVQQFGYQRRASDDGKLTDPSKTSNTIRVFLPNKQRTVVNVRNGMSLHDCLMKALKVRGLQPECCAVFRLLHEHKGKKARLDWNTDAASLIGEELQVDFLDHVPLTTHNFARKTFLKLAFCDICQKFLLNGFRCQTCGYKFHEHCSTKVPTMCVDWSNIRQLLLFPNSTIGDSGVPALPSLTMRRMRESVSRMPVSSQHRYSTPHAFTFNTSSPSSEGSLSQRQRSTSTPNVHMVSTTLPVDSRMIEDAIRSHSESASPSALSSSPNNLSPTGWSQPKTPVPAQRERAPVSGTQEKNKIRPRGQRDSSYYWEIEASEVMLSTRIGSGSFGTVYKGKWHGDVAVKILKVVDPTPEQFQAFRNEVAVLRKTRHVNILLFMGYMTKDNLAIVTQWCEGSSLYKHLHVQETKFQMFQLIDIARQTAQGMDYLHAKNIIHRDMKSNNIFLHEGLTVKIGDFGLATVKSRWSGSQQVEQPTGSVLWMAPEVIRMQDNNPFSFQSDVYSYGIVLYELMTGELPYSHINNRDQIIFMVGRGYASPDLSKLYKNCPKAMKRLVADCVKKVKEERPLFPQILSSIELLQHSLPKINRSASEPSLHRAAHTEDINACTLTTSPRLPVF

As to `C#Cc1cccc(Nc2ncnc3ccc(OCCCCNCCS(C)(=O)=O)cc23)c1`, the inhibition in experiment [1] was -0.78%; in experiment [2], 4.25%; in experiment [3] it was 2.41%; in experiment [4], -4.32%; in experiment [5] it was 1.7%; in experiment [6], -0.62%. For the same compound, in experiment [7], the inhibition turned out to be 5.54%.
Turning to `O=C(Nc1ccc(Oc2ccc3[nH]c(NC(=O)c4ccccc4)nc3c2)cc1)Nc1cc(C(F)(F)F)ccc1F`, the inhibition in experiment [1] was 17.9%; in experiment [2], -1.64%; in experiment [3], 2.09%; in experiment [4] it was 13%; in experiment [5], 18.4%; in experiment [6], 6.22%. Further, in experiment [7], the inhibition worked out at 36.1%.
As to `O=C(Nc1n[nH]c2nc(-c3ccc(O)cc3)c(Br)cc12)C1CC1`, the inhibition in experiment [1] came to 3.99%; in experiment [2], 3.81%; in experiment [3] it was 3.24%; in experiment [4], 5.19%; in experiment [5], 14.1%; in experiment [6], 6.34%. Also, the inhibition in experiment [7] was 22.4%.
Consider `CS(=O)(=O)CCNCc1cc(-c2cc3c(Nc4ccc(OCc5cccc(F)c5)c(Cl)c4)ncnc3s2)cs1`, for which the inhibition in experiment [1] was -3.41%; in experiment [2], 2.58%; in experiment [3], 3.31%; in experiment [4], 0.31%; in experiment [5] it was 4.51%; in experiment [6], 1.2%. The inhibition in experiment [7] came out at 5.39%.
On to `CCC(=O)Nc1ccc(C)c(-c2ccc(C(=O)NCC3CC3)cc2)c1`, for which the inhibition in experiment [1] was -0.29%; in experiment [2], 1.62%; in experiment [3], 2.19%; in experiment [4] it was -0.86%; in experiment [5], 1.68%; in experiment [6] it was 0.68%. The inhibition in experiment [7] is 2.28%.
In the case of `CN(C)CCOc1ccc(-c2cc(-c3ccc4c(c3)CCC4=NO)c(-c3ccncc3)o2)cc1`, the inhibition in experiment [1] is 39.8%; in experiment [2] it was -0.42%; in experiment [3], 0.12%; in experiment [4], 1.03%; in experiment [5], 3.55%; in experiment [6], 1.85%. In experiment [7], the inhibition turned out to be 2.48%.
As to `Fc1ccc(-c2c(-c3ccncc3)nc3n2CCS3)cc1`, the inhibition was -2.98% in experiment [1]; 1.96% in experiment [2]; 1.7% in experiment [3]; -3.32% in experiment [4]; -2.49% in experiment [5]; -1.05% in experiment [6]. The inhibition in experiment [7] came to 0.48%.
On to `c1ccc(Oc2ccc(Nc3ncc(-c4ccccc4)o3)cc2)cc1`, for which the inhibition in experiment [1] was 1.5%; in experiment [2] it was 1.75%; in experiment [3], 0.97%; in experiment [4], 1.55%; in experiment [5], 3.95%; in experiment [6] it was 4.15%. In addition, the inhibition in experiment [7] is 6.81%.
With `COc1cc(Nc2ncc(-c3ccccc3)o2)cc(OC)c1OC`, the inhibition is -4.59% in experiment [1]; -0.52% in experiment [2]; 0.55% in experiment [3]; 0.73% in experiment [4]; 8.78% in experiment [5]; 4.17% in experiment [6]. In experiment [7], the inhibition amounted to 21.3%.
Turning to `Cc1nnc(-c2ccc(C)c(-c3ccc(C(=O)NCc4ccc(Cl)cc4)cc3)c2)o1`, the inhibition is -0.47% in experiment [1]; 4.09% in experiment [2]; 2.12% in experiment [3]; -4.32% in experiment [4]; -3.04% in experiment [5]; -2.08% in experiment [6]. In experiment [7], the inhibition was -4%.
On to `O=C1NC(=O)C(c2cccc(Cl)c2)=C1Nc1ccc(Cl)c(C(=O)O)c1`, for which the inhibition in experiment [1] was found to be 17.7%; in experiment [2] it was 3.69%; in experiment [3] it was 1.5%; in experiment [4] it was 2.15%; in experiment [5] it was 4.76%; in experiment [6] it was 3.36%. Besides, the inhibition in experiment [7] was 7.81%.
Regarding `COc1cccc(/C=N/Nc2ncnc3c2cnn3-c2cccc(OC)c2)c1`, the inhibition in experiment [1] was -1.82%; in experiment [2], 1.63%; in experiment [3] it was 2.48%; in experiment [4] it was -1.62%; in experiment [5] it was 0.55%; in experiment [6], 0.17%. In experiment [7], the inhibition is 5.07%.
Regarding `CCS(=O)(=O)c1ccc(OC)c(Nc2ncc(-c3cccc(-c4ccccc4F)c3)o2)c1`, the inhibition in experiment [1] is -8.29%; in experiment [2] it was 1.45%; in experiment [3], 0.38%; in experiment [4] it was 1.95%; in experiment [5] it was 11.6%; in experiment [6], 4.86%. Moreover, the inhibition in experiment [7] was 19.5%.
On to `CN(C)c1ccc2c(c1)/C(=C/Nc1ccc(S(N)(=O)=O)cc1)C(=O)N2`, for which the inhibition in experiment [1] is -6.53%; in experiment [2], 2.88%; in experiment [3] it was 0.86%; in experiment [4] it was 5.77%; in experiment [5], 16.7%; in experiment [6] it was 7.03%. In addition, in experiment [7], the inhibition turned out to be 36.4%.
For the compound `CS(=O)(=O)CCNCc1ccc(-c2ccc3ncnc(Nc4ccc(OCc5ccccc5)c(Br)c4)c3c2)o1`, the inhibition was 3.63% in experiment [1]; 0.92% in experiment [2]; 1.52% in experiment [3]; -4.59% in experiment [4]; -6.11% in experiment [5]; -1.19% in experiment [6]. In experiment [7], the inhibition is -0.13%.
As for `Cc1ccc(NC(=O)c2ccoc2)cc1-c1ccc(C(=O)NCC2CC2)cc1`, the inhibition in experiment [1] is -0.41%; in experiment [2], 1.67%; in experiment [3], 2%; in experiment [4] it was 1.24%; in experiment [5], 4.06%; in experiment [6] it was 2.32%. Moreover, the inhibition in experiment [7] is 2.75%.
As to `FC(F)(F)c1cccc(Nc2nccc(-c3cnn4nc(-c5ccccc5)ccc34)n2)c1`, the inhibition is -0.15% in experiment [1]; 0.01% in experiment [2]; 0.27% in experiment [3]; 2% in experiment [4]; -0.41% in experiment [5]; 2.35% in experiment [6]. Moreover, in experiment [7], the inhibition was 4.67%.

By inhibition is commonly meant the change of the read-out against control, counted positive when it falls.
